Experiment [1] has as its target Glutathione peroxidase 1 (Homo sapiens) (UniProt P07203). Put plainly: Primary qHTS Assay for Inhibitors of Recombinant Selenoprotein Glutathione Peroxidase 1 (GPX1) (AID 1845191). The method, boiled down:
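GPX1 10 nM, GR 100 nM, GSH 1 mM, NADPH 0.5 mM, CHP 0.5 mM (final). 30-min cpd preincubation, RT. Ex340/Em450 read t=0, t=15 min.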
(In general: Quantitative high-throughput screening tests each substance at several concentrations.)

Experiment [2] concerns the target Phospholipid hydroperoxide glutathione peroxidase GPX4 (Homo sapiens) (UniProt P36969). Put plainly: Primary qHTS Assay for Inhibitors of Recombinant Selenoprotein Glutathione Peroxidase 4 (GPX4) (AID 1845192). On activity change, negative = inhibition: series mostly up to about 50 µM. The gist of the method:
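qHTS, GR-coupled: GPX4 200 nM + cpd 30 min RT → GSH 1 mM, NADPH 0.5 mM, GR 100 nM → CHP 0.5 mM start; fluor 340/450 at t0 and t15 min; no-enzyme wells as control.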

Records with an inconclusive call do not appear. Values without a mark were called inactive. Active and inactive are the calls of the source. The call rests on the fitted dose curve; in most records, active means well fitted inhibition curve with a large enough effect; inconclusive means small, poorly fitted or top-dose-only effect; inactive means flat fitted curve, though single readings scatter.
Further: nearly all actives have a fitted effect of over 65% in size.
On the % scale 0 is the no-effect control and ±100 the full control effect.

Chain of Glutathione peroxidase 1 (Homo sapiens) (P07203 whole entry, looked up): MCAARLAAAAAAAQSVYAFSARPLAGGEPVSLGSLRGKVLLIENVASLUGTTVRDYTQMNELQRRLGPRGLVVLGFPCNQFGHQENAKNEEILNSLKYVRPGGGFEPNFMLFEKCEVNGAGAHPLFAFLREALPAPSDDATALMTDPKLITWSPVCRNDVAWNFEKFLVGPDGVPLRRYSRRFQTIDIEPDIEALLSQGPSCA
Chain of Phospholipid hydroperoxide glutathione peroxidase GPX4 (Homo sapiens) (P36969 whole entry, looked up): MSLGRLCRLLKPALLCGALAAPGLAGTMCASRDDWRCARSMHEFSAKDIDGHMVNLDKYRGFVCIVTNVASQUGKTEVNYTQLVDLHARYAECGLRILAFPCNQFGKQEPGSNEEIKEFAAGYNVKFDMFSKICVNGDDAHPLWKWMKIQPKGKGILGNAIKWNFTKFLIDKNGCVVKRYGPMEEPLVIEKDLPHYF

Take `CCCCN(CCCC)CCCOC(=O)c1ccc(N)cc1`: the Potency entry in experiment [1] and in experiment [2] was “inactive” each time.

In the case of `CN(C)CCCN1c2ccccc2CCc2ccccc21`, the Potency result in experiment [1] and in experiment [2] was “inactive” throughout.

With `CCCCCCCCCCCCCCCCCCOCC(O)CO` (stereo not given), the Potency result in experiment [1] and in experiment [2] was “inactive” each time.

As to `O=Cc1ccccc1C=O`, the Potency result in experiment [1] and in experiment [2] was “inactive” in each case.

With `OCC(CO)N[C@H]1C[C@](O)(CO)[C@@H](O)[C@H](O)[C@H]1O`, the Potency entry in experiment [1] and in experiment [2] was “inactive” each time.

`CN1CCCCC1CCN1c2ccccc2Sc2ccc(S(C)=O)cc21` (stereo not given): the Potency entry in experiment [1] and in experiment [2] was “inactive” throughout.

For `CC(COc1ccccc1)NC(C)C(O)c1ccc(O)cc1` (stereo not given), the Potency result in experiment [1] and in experiment [2] was “inactive” each time.

Consider `CCCCCCCCCCCCOS(=O)(=O)O`, for which the Potency result in experiment [1] and in experiment [2] was “inactive” throughout.

Take `NC(=O)N/N=C/c1ccc([N+](=O)[O-])o1`: the Potency entry in experiment [1] and in experiment [2] was “inactive” in each case.

As for `OCc1cc(C(O)CNCCCCCCOCCCCc2ccccc2)ccc1O` (stereo not given), the Potency result in experiment [1] and in experiment [2] was “inactive” each time.

In the case of `NCCNCCNCCNCCN`, the outcome is “inactive [at 9.52 µM]” in experiment [1] and “inactive [at 9.73 µM]” in experiment [2].

Turning to `O=c1[nH]c(=O)c2[nH]c(=O)[nH]c2[nH]1`, the activity, negative = inhibition in experiment [1] was -12.4% [at 9.52 µM]. Besides, the activity change, negative = inhibition in experiment [2] is -16.1% [at 9.73 µM].

In the case of `CC(C)(C)c1onc(OCP(=O)(O)O)c1CC(N)C(=O)O` (stereo not given), the Potency entry in experiment [1] and in experiment [2] was “inactive” each time.

In the case of `CN1[C@@H]2CC[C@H]1CC(OC(=O)C(O)c1ccccc1)C2` (stereo not given in full), the Potency entry in experiment [1] and in experiment [2] was “inactive” each time.

Consider `NC(=O)NC(=O)Cc1ccccc1`, for which the Potency result in experiment [1] and in experiment [2] was “inactive” in each case.

As to `NC(CSCC(=O)O)C(=O)O` (stereo not given), the Potency entry in experiment [1] and in experiment [2] was “inactive” throughout.

Take `CC1(C)[C@@H]2CC[C@@]1(C)C(=O)C2`: the Potency entry in experiment [1] and in experiment [2] was “inactive” throughout.

Take `O=C1NS(=O)(=O)c2ccccc21`: the Potency entry in experiment [1] and in experiment [2] was “inactive” in each case.

Regarding `CCCCOC(=O)c1ccc(O)cc1`, the Potency result in experiment [1] and in experiment [2] was “inactive” throughout.

Turning to `CCn1cc(C(=O)O)c(=O)c2cnc(N3CCNCC3)nc21`, the Potency entry in experiment [1] and in experiment [2] was “inactive” throughout.

Regarding `CC(=O)CCC(=O)O`, the Potency result in experiment [1] and in experiment [2] was “inactive” in each case.

For `CCC(=O)c1ccc(O)cc1`, the Potency entry in experiment [1] and in experiment [2] was “inactive” throughout.

For the compound `C[C@H](N)[C@H](O)c1cccc(O)c1`, the Potency entry in experiment [1] and in experiment [2] was “inactive” in each case.

`Oc1cn2c(n1)Nc1ccc(Cl)c(Cl)c1C2`: the Potency entry in experiment [1] and in experiment [2] was “inactive” throughout.

On to `NCCNCCNCCN`, for which the Potency entry in experiment [1] and in experiment [2] was “inactive” each time.

As to `CN1[C@@H]2CC(OC(=O)[C@H](CO)c3ccccc3)C[C@H]1[C@@H]1O[C@@H]12` (stereo not given in full), the Potency result in experiment [1] and in experiment [2] was “inactive” in each case.

Take `O=C1O[C@H](CO)[C@@H](O)[C@H](O)[C@H]1O`: the Potency result in experiment [1] and in experiment [2] was “inactive” in each case.

Turning to `CN(N=O)C(=O)N[C@@H]1[C@@H](O)[C@H](O)[C@@H](CO)O[C@@H]1O`, the Potency entry in experiment [1] and in experiment [2] was “inactive” each time.

Turning to `O=C(O)c1ccccn1`, the Potency result in experiment [1] and in experiment [2] was “inactive” each time.

In the case of `CCOC(=O)c1ccc(O)cc1`, the Potency result in experiment [1] and in experiment [2] was “inactive” throughout.

Regarding `Cc1ncc(COP(=O)(O)O)c(C=O)c1O`, the Potency entry in experiment [1] and in experiment [2] was “inactive” each time.

As for `c1ccc2c(CC3=NCCN3)cccc2c1`, the Potency entry in experiment [1] and in experiment [2] was “inactive” each time.

Consider `CCN(CC)CCNC(C(=O)OCCC(C)C)c1ccccc1` (stereo not given), for which the Potency result in experiment [1] and in experiment [2] was “inactive” in each case.

As for `OC[C@H]1O[C@@H](O[C@@H]2[C@@H](CO)O[C@](O)(CO)[C@H]2O)[C@H](O)[C@@H](O)[C@H]1O`, the Potency entry in experiment [1] and in experiment [2] was “inactive” throughout.

Turning to `CCCOC(=O)c1ccccc1`, the Potency result in experiment [1] and in experiment [2] was “inactive” in each case.

Take `Nc1ccc(S(=O)(=O)NC(=O)c2ccccc2)cc1`: the Potency entry in experiment [1] and in experiment [2] was “inactive” each time.

On to `CCCCC(CC)COC(=O)c1ccccc1O` (stereo not given), for which the Potency entry in experiment [1] and in experiment [2] was “inactive” in each case.

Consider `C[C@H]1O[C@H](O[C@H]2[C@H](O)[C@@H](O)[C@@H](O[C@H]3[C@H](O)[C@@H](O)[C@H](O)O[C@@H]3CO)O[C@@H]2CO)[C@H](O)[C@@H](O)[C@@H]1N[C@H]1C=C(CO)[C@@H](O)[C@H](O)[C@H]1O`, for which the Potency entry in experiment [1] and in experiment [2] was “inactive” in each case.

For `Oc1ccc(C(O)CNCCCCCCNCC(O)c2ccc(O)c(O)c2)cc1O` (stereo not given), the Potency result in experiment [1] and in experiment [2] was “inactive” throughout.

On to `O=C(O)Cc1sc(-c2ccccc2)nc1-c1ccc(Cl)cc1`, for which the Potency entry in experiment [1] and in experiment [2] was “inactive” in each case.

For the compound `O=c1cc(CO)occ1O`, the Potency result in experiment [1] and in experiment [2] was “inactive” throughout.

Consider `C[C@@H]1CCN(C(=O)[C@H](CCCN=C(N)N)NS(=O)(=O)c2cccc3c2NC[C@H](C)C3)[C@@H](C(=O)O)C1`, for which the Potency result in experiment [1] and in experiment [2] was “inactive” in each case.

Regarding `CC(O)COc1ccccc1` (stereo not given), the Potency result in experiment [1] and in experiment [2] was “inactive” each time.

For `Cc1cc2c(cc1S(N)(=O)=O)S(=O)(=O)CCC2`, the Potency result in experiment [1] and in experiment [2] was “inactive” throughout.

For the compound `Cc1cc(O)cc2c1O[C@](C)(CCC[C@H](C)CCC[C@H](C)CCCC(C)C)CC2`, the Potency result in experiment [1] and in experiment [2] was “inactive” throughout.

In the case of `N[C@@H](CSSC[C@H](N)C(=O)O)C(=O)O`, the activity, negative = inhibition in experiment [1] is -7.33% [at 0.4 µM]. Besides, the activity change, negative = inhibition in experiment [2] was -7.83% [at 0.409 µM].

In the case of `O=C(O)CC(O)C(=O)O` (stereo not given), the Potency entry in experiment [1] and in experiment [2] was “inactive” each time.

On to `Cn1cc[nH]c1=S`, for which the Potency result in experiment [1] and in experiment [2] was “inactive” each time.

Take `NCC(=O)CCC(=O)O`: the Potency result in experiment [1] and in experiment [2] was “inactive” each time.

As for `NS(=O)(=O)c1cc2c(cc1C(F)(F)F)NC(Cc1ccccc1)NS2(=O)=O` (stereo not given), the Potency entry in experiment [1] and in experiment [2] was “inactive” each time.

The values above are taken from PubChem BioAssay (NCATS).
